# Laboratory results reported in PMC11006913.
# Where a chain is given by its changes, count along the chain named.
# How the values were obtained:
# Experiment in all cases: PBM; 200 nM protein, PBS
# Details in all cases: dsDNA, one strand shown
# [1] = target: NKX2-5 (Homo sapiens, UniProt P52952 125-210, R139K)
# [2] = target: T1, PAX4 (Homo sapiens, UniProt O43316 9-242, R200K)
# T1 sequence: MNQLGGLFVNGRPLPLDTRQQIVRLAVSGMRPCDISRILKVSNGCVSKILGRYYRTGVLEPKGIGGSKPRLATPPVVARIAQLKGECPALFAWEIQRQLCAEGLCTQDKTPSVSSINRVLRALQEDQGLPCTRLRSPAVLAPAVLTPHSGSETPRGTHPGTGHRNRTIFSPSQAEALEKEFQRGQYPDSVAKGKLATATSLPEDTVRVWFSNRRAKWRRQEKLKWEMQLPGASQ
# [3] = target: T2, PAX4 (Homo sapiens, UniProt O43316 9-242)
# T2 sequence: T1 sequence with K192R
# [4] = target: T3, NKX2-6 (Homo sapiens, UniProt A6NCS4 118-204)
# T3 sequence: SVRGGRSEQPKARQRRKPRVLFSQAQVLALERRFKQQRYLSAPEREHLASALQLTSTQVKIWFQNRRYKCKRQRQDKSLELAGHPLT
# [5] = target: T4, PAX4 (Homo sapiens, UniProt O43316 9-242, R200Q)
# T4 sequence: T1 sequence with K192Q
# [6] = target: T5, PAX4 (Homo sapiens, UniProt O43316 9-242, F177V)
# T5 sequence: T1 sequence with F169V, K192R
# [7] = target: T6, PAX4 (Homo sapiens, UniProt O43316 9-242, F177Y)
# T6 sequence: T1 sequence with F169Y, K192R
# [8] = target: T7, NKX2-6 (Homo sapiens, UniProt A6NCS4 118-204, F151L)
# T7 sequence: T3 sequence with F34L
# [9] = target: T8, PAX4 (Homo sapiens, UniProt O43316 9-242, R227W)
# T8 sequence: T1 sequence with K192R, R219W
# [10] = target: NKX2-5 (Homo sapiens, UniProt P52952 125-210)
# [11] = target: HOXB6 (Homo sapiens, UniProt P17509 132-218, K202E)
# [12] = target: VAX1 (Homo sapiens, UniProt Q5SQQ9 86-172)
# [13] = target: VAX1 (Homo sapiens, UniProt Q5SQQ9 86-172, T142I)
# [14] = target: VAX1 (Homo sapiens, UniProt Q5SQQ9 86-172, K157R)
# [15] = target: HOXB6 (Homo sapiens, UniProt P17509 132-218)
# [16] = target: T9, SIX6 (Homo sapiens, UniProt O95475 114-200, L167I)
# T9 sequence: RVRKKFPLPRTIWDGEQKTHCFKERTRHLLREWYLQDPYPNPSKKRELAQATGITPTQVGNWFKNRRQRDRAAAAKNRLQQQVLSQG
# [17] = target: T10, SIX6 (Homo sapiens, UniProt O95475 114-200, L143V)
# T10 sequence: T9 sequence with L30V, I54L
# [18] = target: PRRX1 (Homo sapiens, UniProt P54821 80-166, F113S)
# [19] = target: T11, SIX6 (Homo sapiens, UniProt O95475 114-200, H141N)
# T11 sequence: T9 sequence with H28N, I54L
# [20] = target: T12, SIX6 (Homo sapiens, UniProt O95475 114-200, T165P)
# T12 sequence: T9 sequence with T52P, I54L
# [21] = target: T13, SIX6 (Homo sapiens, UniProt O95475 114-200, L167M)
# T13 sequence: T9 sequence with I54M
# [22] = target: T14, SIX6 (Homo sapiens, UniProt O95475 114-200, L143M)
# T14 sequence: T9 sequence with L30M, I54L
# [23] = target: T15, SIX6 (Homo sapiens, UniProt O95475 114-200, L143I)
# T15 sequence: T9 sequence with L30I, I54L
# [24] = target: T16, SIX6 (Homo sapiens, UniProt O95475 114-200, T165G)
# T16 sequence: T9 sequence with T52G, I54L
# [25] = target: T17, SIX6 (Homo sapiens, UniProt O95475 114-200, T139Q)
# T17 sequence: T9 sequence with T26Q, I54L
# [26] = target: T18, SIX6 (Homo sapiens, UniProt O95475 114-200, T165A)
# T18 sequence: T9 sequence with T52A, I54L
# [27] = target: T19, SIX6 (Homo sapiens, UniProt O95475 114-200, L167V)
# T19 sequence: T9 sequence with I54V
# [28] = target: T20, SIX6 (Homo sapiens, UniProt O95475 114-200)
# T20 sequence: T9 sequence with I54L
# [29] = target: T21, SIX6 (Homo sapiens, UniProt O95475 114-200, T165I)
# T21 sequence: T9 sequence with T52I, I54L
# [30] = target: PRRX1 (Homo sapiens, UniProt P54821 80-166)
# [31] = target: T22, NKX2-6 (Homo sapiens, UniProt A6NCS4 118-204, R150C)
# T22 sequence: T3 sequence with R33C
# NKX2-5 (Homo sapiens, UniProt P52952 125-210), sequence (P52952 125-210): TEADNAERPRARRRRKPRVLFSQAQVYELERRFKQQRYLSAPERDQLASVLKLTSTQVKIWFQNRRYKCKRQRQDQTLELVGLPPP
# NKX2-5 (Homo sapiens, UniProt P52952 125-210, R139K), sequence (P52952 125-210 R139K): as the sequence (P52952 125-210) above, with R15K counted along it
# HOXB6 (Homo sapiens, UniProt P17509 132-218), sequence (P17509 132-218): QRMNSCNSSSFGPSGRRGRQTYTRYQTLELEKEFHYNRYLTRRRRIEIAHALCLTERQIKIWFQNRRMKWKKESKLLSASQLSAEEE
# HOXB6 (Homo sapiens, UniProt P17509 132-218, K202E), sequence (P17509 132-218 K202E): as the sequence (P17509 132-218) above, with K71E counted along it
# PRRX1 (Homo sapiens, UniProt P54821 80-166), sequence (P54821 80-166): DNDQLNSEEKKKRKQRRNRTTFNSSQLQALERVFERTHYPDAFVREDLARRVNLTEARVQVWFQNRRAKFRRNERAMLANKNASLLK
# PRRX1 (Homo sapiens, UniProt P54821 80-166, F113S), sequence (P54821 80-166 F113S): as the sequence (P54821 80-166) above, with F34S counted along it
# VAX1 (Homo sapiens, UniProt Q5SQQ9 86-172, T142I), sequence (Q5SQQ9 86-172 T142I): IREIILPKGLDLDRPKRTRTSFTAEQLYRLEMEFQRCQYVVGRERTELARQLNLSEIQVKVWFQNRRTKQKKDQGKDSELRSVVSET
# VAX1 (Homo sapiens, UniProt Q5SQQ9 86-172, K157R), sequence (Q5SQQ9 86-172 K157R): as the sequence (Q5SQQ9 86-172 T142I) above, with I57T, K72R counted along it
# VAX1 (Homo sapiens, UniProt Q5SQQ9 86-172), sequence (Q5SQQ9 86-172): as the sequence (Q5SQQ9 86-172 T142I) above, with I57T counted along it
sequence,measurement,setting,value
AGTCCCGG,binding signal,[1],"8.88 upbm affinity estimate (log intensity, higher = more binding, comparable within an allelic series)"
same,binding signal,[2],"9.42 upbm affinity estimate (log intensity, higher = more binding, comparable within an allelic series)"
same,binding signal,[3],"9.48 upbm affinity estimate (log intensity, higher = more binding, comparable within an allelic series)"
same,binding signal,[4],"9.31 upbm affinity estimate (log intensity, higher = more binding, comparable within an allelic series)"
same,binding signal,[5],"9.44 upbm affinity estimate (log intensity, higher = more binding, comparable within an allelic series)"
same,binding signal,[6],"9.3 upbm affinity estimate (log intensity, higher = more binding, comparable within an allelic series)"
same,binding signal,[7],"9.36 upbm affinity estimate (log intensity, higher = more binding, comparable within an allelic series)"
same,binding signal,[8],"9.26 upbm affinity estimate (log intensity, higher = more binding, comparable within an allelic series)"
same,binding signal,[9],"9.43 upbm affinity estimate (log intensity, higher = more binding, comparable within an allelic series)"
same,binding signal,[10],"8.88 upbm affinity estimate (log intensity, higher = more binding, comparable within an allelic series)"
CCTACGGA,binding signal,[1],"8.68 upbm affinity estimate (log intensity, higher = more binding, comparable within an allelic series)"
same,binding signal,[11],"9.05 upbm affinity estimate (log intensity, higher = more binding, comparable within an allelic series)"
same,binding signal,[12],"7.04 upbm affinity estimate (log intensity, higher = more binding, comparable within an allelic series)"
same,binding signal,[13],"7.2 upbm affinity estimate (log intensity, higher = more binding, comparable within an allelic series)"
same,binding signal,[14],"7.03 upbm affinity estimate (log intensity, higher = more binding, comparable within an allelic series)"
same,binding signal,[10],"8.68 upbm affinity estimate (log intensity, higher = more binding, comparable within an allelic series)"
same,binding signal,[15],"8.95 upbm affinity estimate (log intensity, higher = more binding, comparable within an allelic series)"
TCACTTAA,binding signal,[1],"12.2 upbm affinity estimate (log intensity, higher = more binding, comparable within an allelic series)"
same,binding signal,[11],"9.72 upbm affinity estimate (log intensity, higher = more binding, comparable within an allelic series)"
same,binding signal,[4],"13.4 upbm affinity estimate (log intensity, higher = more binding, comparable within an allelic series)"
same,binding signal,[8],"10.6 upbm affinity estimate (log intensity, higher = more binding, comparable within an allelic series)"
same,binding signal,[10],"12.3 upbm affinity estimate (log intensity, higher = more binding, comparable within an allelic series)"
same,binding signal,[15],"10.7 upbm affinity estimate (log intensity, higher = more binding, comparable within an allelic series)"
CGGCGCCG,binding signal,[1],"9.06 upbm affinity estimate (log intensity, higher = more binding, comparable within an allelic series)"
same,binding signal,[16],"8.88 upbm affinity estimate (log intensity, higher = more binding, comparable within an allelic series)"
same,binding signal,[17],"8.75 upbm affinity estimate (log intensity, higher = more binding, comparable within an allelic series)"
same,binding signal,[18],"9.2 upbm affinity estimate (log intensity, higher = more binding, comparable within an allelic series)"
same,binding signal,[19],"8.89 upbm affinity estimate (log intensity, higher = more binding, comparable within an allelic series)"
same,binding signal,[20],"9.09 upbm affinity estimate (log intensity, higher = more binding, comparable within an allelic series)"
same,binding signal,[21],"8.86 upbm affinity estimate (log intensity, higher = more binding, comparable within an allelic series)"
same,binding signal,[22],"8.74 upbm affinity estimate (log intensity, higher = more binding, comparable within an allelic series)"
same,binding signal,[23],"8.87 upbm affinity estimate (log intensity, higher = more binding, comparable within an allelic series)"
same,binding signal,[24],"8.96 upbm affinity estimate (log intensity, higher = more binding, comparable within an allelic series)"
same,binding signal,[25],"8.91 upbm affinity estimate (log intensity, higher = more binding, comparable within an allelic series)"
same,binding signal,[26],"8.83 upbm affinity estimate (log intensity, higher = more binding, comparable within an allelic series)"
same,binding signal,[27],"8.85 upbm affinity estimate (log intensity, higher = more binding, comparable within an allelic series)"
same,binding signal,[28],"8.9 upbm affinity estimate (log intensity, higher = more binding, comparable within an allelic series)"
same,binding signal,[29],"8.84 upbm affinity estimate (log intensity, higher = more binding, comparable within an allelic series)"
same,binding signal,[30],"9.48 upbm affinity estimate (log intensity, higher = more binding, comparable within an allelic series)"
same,binding signal,[10],"9.14 upbm affinity estimate (log intensity, higher = more binding, comparable within an allelic series)"
AGCCGACA,binding signal,[1],"8.87 upbm affinity estimate (log intensity, higher = more binding, comparable within an allelic series)"
same,binding signal,[18],"9.45 upbm affinity estimate (log intensity, higher = more binding, comparable within an allelic series)"
same,binding signal,[30],"9.49 upbm affinity estimate (log intensity, higher = more binding, comparable within an allelic series)"
same,binding signal,[10],"9.05 upbm affinity estimate (log intensity, higher = more binding, comparable within an allelic series)"
GCGGCCCA,binding signal,[1],"8.95 upbm affinity estimate (log intensity, higher = more binding, comparable within an allelic series)"
same,binding signal,[16],"8.92 upbm affinity estimate (log intensity, higher = more binding, comparable within an allelic series)"
same,binding signal,[17],"8.97 upbm affinity estimate (log intensity, higher = more binding, comparable within an allelic series)"
same,binding signal,[19],"8.91 upbm affinity estimate (log intensity, higher = more binding, comparable within an allelic series)"
same,binding signal,[20],"9.19 upbm affinity estimate (log intensity, higher = more binding, comparable within an allelic series)"
same,binding signal,[21],"8.93 upbm affinity estimate (log intensity, higher = more binding, comparable within an allelic series)"
same,binding signal,[22],"8.95 upbm affinity estimate (log intensity, higher = more binding, comparable within an allelic series)"
same,binding signal,[23],"8.94 upbm affinity estimate (log intensity, higher = more binding, comparable within an allelic series)"
same,binding signal,[24],"8.87 upbm affinity estimate (log intensity, higher = more binding, comparable within an allelic series)"
same,binding signal,[25],"8.74 upbm affinity estimate (log intensity, higher = more binding, comparable within an allelic series)"
same,binding signal,[26],"8.92 upbm affinity estimate (log intensity, higher = more binding, comparable within an allelic series)"
same,binding signal,[27],"8.8 upbm affinity estimate (log intensity, higher = more binding, comparable within an allelic series)"
same,binding signal,[28],"8.92 upbm affinity estimate (log intensity, higher = more binding, comparable within an allelic series)"
same,binding signal,[29],"8.91 upbm affinity estimate (log intensity, higher = more binding, comparable within an allelic series)"
same,binding signal,[10],"8.97 upbm affinity estimate (log intensity, higher = more binding, comparable within an allelic series)"
CACAAGTG,binding signal,[1],"12.4 upbm affinity estimate (log intensity, higher = more binding, comparable within an allelic series)"
same,binding signal,[31],"11.6 upbm affinity estimate (log intensity, higher = more binding, comparable within an allelic series)"
